Experimental data taken from PubChem BioAssay (Tox21).
Results filed as inconclusive are left out. Activity calls are given as the source filed them. Unless noted, calls come from the whole dose curve; as a rule, active = well fitted curve in the direction sought with a large enough effect in the repeat runs; inconclusive = weak or mixed curves; inactive = no such curve, though single readings can be large; an effect the other way counts as inactive or inconclusive.

How the values were obtained:
[1] = qHTS assay to identify small molecule antagonists of the estrogen related receptor (ERR) signaling pathway from Tox21 library - cell viability counter screen (AID 1224834); conditions: ERR reporter cells viability, CellTiter-Fluor, 17.5 h; series mostly up to 92.4 µM; note: nearly all actives have a fitted effect of over 30% in size
Procedure, shortened: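 Counter screen run in ERR cells (2,000 cells/well): cells pre-incubated 6 h, then treated with compounds for 17.5 h at 37 C. Fluorescence was read 30 min after CellTiter-Fluor addition.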

[2] = target: Luciferin 4-monooxygenase (Photinus pyralis) (UniProt P08659); assay: qHTS assay to identify small molecule inhibitors of firefly luciferase (AID 1224835); note: nearly all actives have a fitted effect of over 25% in size; conditions: purified P. pyralis luciferase, luminescence inhibition; series mostly up to 115 µM
Procedure, shortened: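 Quantitative HTS format; KM concentrations of both substrates. Purified P. pyralis FLuc activity quantified from luminescence images.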

[3] = qHTS assay to identify small molecule agonists of the constitutive androstane receptor (CAR) signaling pathway - cell viability counter screen (AID 1224836); conditions: HepG2-CYP2B6-hCAR viability, CellTiter-Fluor, 23 h, PK11195 added to every well; series mostly up to 92.4 µM; note: nearly all actives have a fitted effect of over 45% in size
Procedure, shortened: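 HepG2-CYP2B6-hCAR, 2500 cells/well, 4 h pre-incubation; cpd 15 conc + PK11195 0.75 uM final; 23 h, 37 C/5% CO2; CellTiter-Fluor, fluorescence.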

[4] = qHTS assay to identify small molecule antagonists of the constitutive androstane receptor (CAR) signaling pathway - cell viability counter screen (AID 1224837); conditions: HepG2-CYP2B6-hCAR viability, CellTiter-Fluor, 23 h, co-treated with 50 nM CITCO; series mostly up to 92.4 µM; note: nearly all actives have a fitted effect of over 45% in size
Procedure, shortened: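 CITCO at 50 nM final was added alongside compounds (15 concentrations) to double-stable hCAR/CYP2B6-2.2kb HepG2 cells. Following 23 hr at 37 C, cell viability was quantified by CellTiter-Fluor fluorescence intensity.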

[5] = target: Nuclear receptor subfamily 1 group I member 3 (Homo sapiens) (UniProt Q14994); assay: qHTS assay to identify small molecule antagonists of the constitutive androstane receptor (CAR) signaling pathway (AID 1224838); conditions: HepG2-CYP2B6-hCAR luciferase, CITCO-stimulated, 24 h; series mostly up to 92.4 µM; note: nearly all actives have a fitted effect of over 40% in size
Procedure, shortened: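 Inhibition of CITCO-driven (50 nM final) CYP2B6 reporter expression is measured in HepG2 cells stably carrying hCAR. Fifteen compound concentrations are applied for 24 h at 37 C, followed by luciferase luminescence.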

[6] = target: Nuclear receptor subfamily 1 group I member 3 (Homo sapiens) (UniProt Q14994); assay: qHTS assay to identify small molecule agonists of the constitutive androstane receptor (CAR) signaling pathway (AID 1224839); conditions: HepG2 hCAR CYP2B6-luciferase, agonist mode, 24 h; series mostly up to 92.4 µM; note: nearly all actives have a fitted effect of over 15% in size
Procedure, shortened: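 HepG2-CYP2B6-hCAR cells, 2500/well, 4 h pre-incubation; compounds 15 conc.; PK11195 0.75 uM final; 24 h, 37 C/5% CO2; ONE-Glo luciferase read.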

[7] = qHTS assay to identify small molecule antagonists of the estrogen related receptor signaling pathway with the pleiotropic PPARgamma coactivator (PGC) from Tox21 10K library - cell viability counter screen (AID 1224840; active = well fitted cell-killing curve with a large enough effect in the repeat runs, not every such curve was filed as active; note: nearly all actives have a fitted effect of over 40% in size); conditions: PGC/ERR reporter cells viability, CellTiter-Fluor, 17.5 h; series mostly up to 92.4 µM
Procedure, shortened: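 Readout: fluorescence intensity from CellTiter-Fluor after 30 min at 37 C/5% CO2. Preceded by 17.5 h treatment of PGC/ERR cells with DMSO-dissolved compounds, added 6 h post-seeding.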

[8] = qHTS assay to identify small molecule antagonists of the estrogen related receptor signaling pathway with the pleiotropic PPARgamma coactivator (PGC) from Tox21 10K library (AID 1224841; call rule not given here; note: actives are mostly falling curves and most rising ones were filed inactive; nearly all actives have a fitted effect of over 50% in size); conditions: PGC/ERR reporter cell line, ONE-Glo luciferase, 18 h; series mostly up to 92.4 µM
Procedure, shortened: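 One-Glo luminescence, measured after half an hour at room temperature, quantified reporter output of PGC/ERR cells. These had been plated at 2,000 per well, incubated 6 h, dosed with compounds in DMSO, then kept 18 h at 37 C.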

[9] = qHTS assay to identify small molecule agonists of the estrogen related receptor signaling pathway with the pleiotropic PPARgamma coactivator (PGC) from Tox21 10K library (AID 1224842); conditions: PGC/ERR reporter cell line, luciferase ONE-Glo, 18 h; series mostly up to 92.4 µM; note: nearly all actives have a fitted effect of over 15% in size
Procedure, shortened: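 PGC/ERR reporter cells (NTP line) were seeded 2,000 per well, rested 6 h at 37 C/5% CO2, then pin-dosed with compounds in DMSO for 18 h at 37 C; luciferase read by One-Glo luminescence after 30 min at room temperature.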

[10] = target: Thyrotropin receptor (Homo sapiens) (UniProt P16473); assay: qHTS assay to identify small molecule agonists of the thyroid stimulating hormone receptor (TSHR) signaling pathway (AID 1224843; calls by dose curve; note: nearly all actives have a fitted effect of over 45% in size); conditions: TSHR-HEK293 cells, cAMP HTRF, agonist mode, 30 min; series mostly up to 42.5 µM
Procedure, shortened: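 Compounds are titrated over 15 concentrations, in triplicate, onto TSHR-HEK293 cells seeded at 800/well. Plates sit 30 min at room temperature before cAMP-d2 and anti-cAMP cryptate are added; signal is read after a further hour.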

[11] = qHTS assay to identify small molecule agonists of the hypoxia (HIF-1) signaling pathway - cell viability counter screen (AID 1224844; calls by dose curve; note: nearly all actives have a fitted effect of over 50% in size); conditions: HRE-bla ME-180 viability, CellTiter-Glo luminescence, 17 h; series mostly up to 76.8 µM
Procedure, shortened: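 In this counter screen, HRE-bla ME-180 cell viability after 17 hrs of compound exposure at 37C was read by CellTiter-Glo luminescence, multiplexed with the beta-lactamase reporter measurement.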

[12] = qHTS assay to identify small molecule agonists of H2AX (AID 1224845; active = well fitted activation curve with a large enough effect in the signal ratio in the repeat runs, not every such curve was filed as active; the % refers to the signal ratio); conditions: CHO-K1 phospho-H2AX Ser139 HTRF, 3 h; series mostly up to 70.9 µM
Procedure, shortened: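 Wild-type CHO-K1 cells plated overnight, then exposed 3 hr at 37C to compounds at 15 concentrations (0.76% DMSO). Lysed, then HTRF anti-pH2AX(S139)-cryptate/anti-H2AX-d2 detection after 24 hr at room temperature; emissions 665 and 620 nm.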

[13] = qHTS assay to identify small molecule agonists of the hypoxia (HIF-1) signaling pathway (AID 1224846; active = well fitted activation curve with a large enough effect in the signal ratio in the repeat runs, not every such curve was filed as active; the % refers to the signal ratio); conditions: HRE-bla ME-180 cells, beta-lactamase ratio, 17 h; series mostly up to 76.8 µM
Procedure, shortened: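 ME-180 HRE-bla reporter cells; compounds in DMSO, 17 h at 37C; read-out beta-lactamase via CCF4-AM FRET.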

[14] = qHTS assay to identify small molecule agonists of H2AX - cell viability counter screen (AID 1224847; calls by dose curve; note: top concentration of the series differs between compounds; nearly all actives have a fitted effect of over 30% in size); conditions: CHO-K1 viability, CellTiter-Glo luminescence, 3 h; series mostly up to 70.9 µM
Procedure, shortened: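 Cells plated first: CHO-K1, 1000 per well in 10% FBS medium, incubated overnight at 37C. Then 15-point compound titration added (final DMSO 0.76%) for 3 hr. Finally CellTiter-Glo added and luminescence read.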

[15] = qHTS assay to identify small molecule antagonists of the estrogen related receptor (ERR) signaling pathway from Tox21 library (AID 1224848); conditions: ERR reporter cell line, luciferase antagonist mode, 18 h; series mostly up to 92.4 µM; note: nearly all actives have a fitted effect of over 50% in size
Procedure, shortened: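 First, 2,000 ERR cells per well were plated and held 6 h at 37 C/5% CO2. Next, compounds in DMSO were pinned in and left 18 h at 37 C. Finally, ONE-Glo was added and luminescence read after 30 min at room temperature.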

[16] = qHTS assay to identify small molecule agonists of the estrogen related receptor (ERR) signaling pathway from Tox21 library (AID 1224849; calls by dose curve; note: nearly all actives have a fitted effect of over 15% in size); conditions: ERR reporter cell line, ONE-Glo luciferase, 18 h; at 92.4 µM (top of the series) unless noted
Procedure, shortened: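 Luciferase activity in ERR pathway reporter cells served as the agonist readout; exposure lasted 18 h at 37 C, with ONE-Glo detection after 30 min at room temperature.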

[17] = qHTS RealTime-Glo MT Cell Viability Assay in HepG2 cells - 24 hour (AID 1224867); conditions: RealTime-Glo luminescence; series mostly up to 76.8 µM; note: nearly all actives have a fitted effect of over 50% in size
Procedure, shortened: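 HepG2 suspension premixed with RealTime-Glo reagents is plated at 600 cells per well and left 5 h at 37 C/5% CO2. Compounds in DMSO then go in, and bioluminescence reflecting viable cell number is recorded over 40 h.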

[18] = qHTS RealTime-Glo MT Cell Viability Assay in HEK293 cells - 32 hour (AID 1224868); conditions: RealTime-Glo luminescence; series mostly up to 76.8 µM
Procedure, shortened: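 Reads taken at 0, 8, 16, 24, 32 and 40 h from the same wells. HEK293 cells (600/well) carried RealTime-Glo reagents from seeding, with compound added after a 5 h settle at 37 C.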

[19] = A CellTox Green Cytotoxicity Assay to monitor cytotoxicity in HEK293 cells - 0 hour (AID 1224869); conditions: CellTox Green fluorescence; series mostly up to 76.8 µM; note: nearly all actives have a fitted effect of over 50% in size
Procedure, shortened: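 Real-time, in one plate: 600 HEK293 cells/well with dead-cell DNA dye, pinned compound after 5 h, 37 C incubation over 40 h; viable cells give no appreciable fluorescence.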

[20] = qHTS RealTime-Glo MT Cell Viability Assay in HepG2 cells - 40 hour (AID 1224870); conditions: RealTime-Glo luminescence; series mostly up to 76.8 µM; note: nearly all actives have a fitted effect of over 50% in size
Procedure, shortened: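 HepG2 cells mixed with RealTime-Glo MT reagents (NanoLuc plus cell-permeant prosubstrate) were seeded at 600 cells/well, incubated 5 h at 37 C/5% CO2, then pinned with compounds in DMSO; nonlytic luminescence tracked viability during 40 h treatment.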
% is set by controls: 0 for no effect and ±100 for the full control effect.

Luciferin 4-monooxygenase (Photinus pyralis), sequence (P08659 whole entry, looked up): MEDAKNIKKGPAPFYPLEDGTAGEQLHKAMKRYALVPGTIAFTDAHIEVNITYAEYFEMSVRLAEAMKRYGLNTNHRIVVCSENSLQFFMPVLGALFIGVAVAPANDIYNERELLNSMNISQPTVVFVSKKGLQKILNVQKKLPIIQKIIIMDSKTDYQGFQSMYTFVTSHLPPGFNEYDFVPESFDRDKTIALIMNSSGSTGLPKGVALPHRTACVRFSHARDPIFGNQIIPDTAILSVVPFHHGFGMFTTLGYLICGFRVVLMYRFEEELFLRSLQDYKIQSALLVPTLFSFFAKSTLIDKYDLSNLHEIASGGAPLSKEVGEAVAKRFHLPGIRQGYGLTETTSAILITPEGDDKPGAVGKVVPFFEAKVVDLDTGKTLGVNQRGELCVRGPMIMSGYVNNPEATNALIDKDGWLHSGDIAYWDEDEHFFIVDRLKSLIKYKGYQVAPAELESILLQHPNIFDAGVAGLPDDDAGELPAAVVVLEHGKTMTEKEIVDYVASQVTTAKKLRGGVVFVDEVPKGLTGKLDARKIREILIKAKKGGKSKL
Thyrotropin receptor (Homo sapiens), sequence (P16473 whole entry, looked up): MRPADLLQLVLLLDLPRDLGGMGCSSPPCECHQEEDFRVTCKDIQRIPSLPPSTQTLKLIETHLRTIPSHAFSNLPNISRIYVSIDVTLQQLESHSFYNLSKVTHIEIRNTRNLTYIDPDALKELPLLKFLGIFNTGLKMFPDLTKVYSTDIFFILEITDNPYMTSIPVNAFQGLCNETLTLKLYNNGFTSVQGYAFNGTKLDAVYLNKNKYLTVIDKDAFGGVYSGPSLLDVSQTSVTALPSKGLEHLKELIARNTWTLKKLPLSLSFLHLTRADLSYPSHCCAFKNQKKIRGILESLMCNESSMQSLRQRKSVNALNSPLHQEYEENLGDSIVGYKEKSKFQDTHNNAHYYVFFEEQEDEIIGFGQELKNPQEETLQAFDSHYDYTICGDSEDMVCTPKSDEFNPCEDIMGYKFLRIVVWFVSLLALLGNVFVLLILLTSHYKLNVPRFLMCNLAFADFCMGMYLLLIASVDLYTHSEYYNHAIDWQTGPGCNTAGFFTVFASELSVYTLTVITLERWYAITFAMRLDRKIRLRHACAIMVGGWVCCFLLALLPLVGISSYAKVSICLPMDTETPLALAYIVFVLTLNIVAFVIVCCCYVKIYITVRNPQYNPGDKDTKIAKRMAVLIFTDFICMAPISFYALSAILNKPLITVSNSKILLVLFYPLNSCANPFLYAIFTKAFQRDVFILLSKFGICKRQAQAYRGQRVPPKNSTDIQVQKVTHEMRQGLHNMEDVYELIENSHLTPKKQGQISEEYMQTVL
Nuclear receptor subfamily 1 group I member 3 (Homo sapiens), sequence (Q14994 whole entry, looked up): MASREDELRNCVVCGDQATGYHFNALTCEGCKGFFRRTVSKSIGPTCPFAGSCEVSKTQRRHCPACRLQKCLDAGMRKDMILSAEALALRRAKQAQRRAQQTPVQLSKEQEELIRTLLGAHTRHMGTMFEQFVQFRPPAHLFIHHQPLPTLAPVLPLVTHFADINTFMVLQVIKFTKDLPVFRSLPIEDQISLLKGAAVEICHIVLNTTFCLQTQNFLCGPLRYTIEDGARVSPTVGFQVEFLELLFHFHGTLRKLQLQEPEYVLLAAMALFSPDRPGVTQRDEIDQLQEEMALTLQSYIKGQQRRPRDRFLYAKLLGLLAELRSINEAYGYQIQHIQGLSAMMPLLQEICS

CN1CC(=O)NC1=N
inactive: Potency [1] | Potency [2] | Potency [3] | Potency [4] | Potency [5] | Potency [6] | Potency [7] | Potency [8] | outcome [9] | Potency [10] | Potency [11] | outcome [12] | outcome [13] | Potency [14] | Potency [15] | activity change, positive = activation [16] 4.02% [at 42.5 µM] | Potency [17] | Potency [18] | Potency [19] | Potency [20]

N[C@@H](C(=O)N[C@@H]1C(=O)N2C(C(=O)O)=C(Cl)CS[C@H]12)c1ccccc1
inactive: viability change, negative = cytotoxic [1] 3.31% [at 8.39 µM] | activity change, negative = inhibition [2] -5.09% [at 10.5 µM] | viability change, negative = cytotoxic [3] 0.971% [at 8.39 µM] | activity change, negative = cytotoxicity [4] 8.33% [at 8.39 µM] | activity, negative = inhibition [5] -13.2% [at 8.39 µM] | activation [6] -1.38% [at 8.39 µM] | viability change, negative = cytotoxic [7] 10.3% [at 8.39 µM] | activity, negative = inhibition [8] -0.314% [at 8.39 µM] | activation [9] -0.0958% [at 8.39 µM] | activation [10] -0.277% [at 8.39 µM] | activity change, negative = cytotoxicity [11] 1.81% [at 6.97 µM] | activation (H2AX phosphorylation) [12] 0.237% [at 14 µM] | activity change, negative = cytotoxicity [14] -0.534% [at 14 µM] | activity, negative = inhibition [15] 7.8% [at 8.39 µM] | activity change, positive = activation [16] 4.35% [at 8.39 µM] | activity change, negative = cytotoxicity [17] 0.732% [at 6.97 µM] | activity change, negative = cytotoxic [18] 8.14% [at 6.97 µM] | cytotoxicity [19] 2.09% [at 6.97 µM] | activity change, negative = cytotoxic [20] 0.227% [at 6.97 µM]

N[C@H](C(=O)O)c1ccc(O)cc1
inactive: viability change, negative = cytotoxic [1] -0.517% [at 19 µM] | activity change, negative = inhibition [2] -0.257% [at 23.6 µM] | viability change, negative = cytotoxic [3] -1.44% [at 19 µM] | activity change, negative = cytotoxicity [4] 4.98% [at 19 µM] | activity, negative = inhibition [5] -5.61% [at 19 µM] | activation [6] -0.259% [at 19 µM] | viability change, negative = cytotoxic [7] -4.51% [at 19 µM] | activity, negative = inhibition [8] 1.15% [at 19 µM] | activation [9] 0.319% [at 19 µM] | Potency [10] | activity change, negative = cytotoxicity [11] 4.56% [at 15.8 µM] | outcome [12] | activation [13] 0.0786% [at 15.8 µM] | Potency [14] | activity, negative = inhibition [15] 2.86% [at 19 µM] | activity change, positive = activation [16] 1.6% [at 19 µM] | activity change, negative = cytotoxicity [17] -0.341% [at 15.8 µM] | activity change, negative = cytotoxic [18] 3.67% [at 15.8 µM] | activity change, negative = cytotoxic [20] 1.99% [at 15.8 µM]

C1CN(CCOCCN2CCOCC2)CCO1
inactive: Potency [1] | Potency [2] | Potency [3] | Potency [4] | Potency [5] | Potency [6] | Potency [7] | Potency [8] | outcome [9] | Potency [10] | Potency [11] | outcome [12] | outcome [13] | Potency [14] | Potency [15] | activity change, positive = activation [16] -7.8% | Potency [17] | Potency [18] | Potency [19]

CCC(=O)OC(C)c1ccccc1 (stereo not given)
inactive: Potency [1] | Potency [2] | Potency [3] | Potency [4] | Potency [5] | Potency [6] | Potency [7] | Potency [8] | outcome [9] | Potency [10] | Potency [11] | outcome [12] | outcome [13] | Potency [15] | activity change, positive = activation [16] 0.422% | Potency [17] | Potency [18] | Potency [19] | Potency [20]

c1ccc(CC2=NCCN2)cc1
inactive: Potency [1] | Potency [2] | Potency [3] | Potency [4] | Potency [5] | Potency [6] | Potency [7] | Potency [8] | outcome [9] | Potency [10] | Potency [11] | outcome [12] | Potency [14] | Potency [15] | activity change, positive = activation [16] -1.01% [at 42.5 µM] | Potency [17] | Potency [18] | Potency [19] | Potency [20]
